Source: PubChem BioAssay (National Center for Advancing Translational Sciences (NCATS))
Lassa entry inh: qHTS for Inhibitors of binding or entry into cells for Lassa Virus; AID 540256, 2011; Potency, µM (titrated, usually from 37.9 µM), without a hit: top-dose activity change, negative = inhibition, hits mostly inhibitors; hit rate 1.2% among 300,000; Lassa virus pseudotype entry inhibition, cell reporter; calls by dose curve; tested in HEK293 cells; further: potency means the concentration at half of the fitted maximal effect; nearly all actives have a fitted effect of over 50% in size
Marburg entry inh: qHTS for inhibitors of binding or entry into cells for Marburg Virus | Marburg virus pseudotyped entry inhibition, cell reporter | Potency, µM (highest dose often 37.8 µM), inactives show at the highest dose activity change, negative = inhibition, hits mostly inhibitors | hit rate 1.8% among 300,000 | AID 540276, 2011; calls by dose curve; tested in HEK293 cells; further: potency means the concentration at half of the fitted maximal effect
FMDV inh: High Throughput Screening for Foot and Mouth Disease Virus Antivirals. AID 1159524, 2015. Potency, µM (series often up to 57.9 µM), inactives show at the highest dose activity change, negative = inhibition, most hits filed as inhibitors. hit rate 1.2% among 410,000. FMDV antiviral cell-based qHTS; calls by dose curve; tested in HEK293T cells; further: read-out not given here; potency means the concentration at half of the fitted maximal effect; nearly all actives have a fitted effect of over 45% in size
HCMV antiviral: qHTS Assay for inhibitors of the human cytomegalovirus (HCMV) | HFF cells, HCMV-luciferase reporter, 72 h; active compounds read low | AID 1259415, 2018 | activity change, negative = inhibition, % at 57.5 µM | hit rate 4.5% among 410,000; in the data active means activity change below about -60%; inconclusive means no clear call, values can overlap the other calls; inactive means above about -39%
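Two compound doses tested in HFFs infected with HCMV-luciferase, MOI 1 PFU/cell, 72 h at 37C. Lysate luminescence read with OneGlo; data normalized against buffer-only and 10uM Salinomycin inhibitor controls.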
* hit, by the source's call; ? = inconclusive; / = no result shown; ! = not confirmed by another sample; [ ] = remark or other dose. Sampled rows, rich in hits. Any-hit rate of the full collection: about 6.2%. On the % scale 0 is the no-effect control and ±100 the full control effect.

SMILES	Lassa entry inh	Marburg entry inh	FMDV inh	HCMV antiviral
CCc1ccc(CNc2ccc(N3CCN(C(C)=O)CC3)cc2)cc1	?	-24%	-24%	-80*
CC(=O)Nc1ccc(OC[C@@H](O)CNC(C)C)cc1	/	/	4%	/
CC(C)(C)Nc1nc(NN)nc(NC(C)(C)C)n1	?	?	-22%	-85*
CN1C=C/C(=C\c2cc[n+](C)c3ccccc23)c2ccccc21	/	/	18µM*	-100*
COc1ccc(NC(=O)CC2C(=O)N(c3ccc(OC)cc3)C(=O)N2CCc2cccs2)cc1 (stereo not given)	9.2µM*	-19%	15%	-34
COc1cc(C(=O)n2nc(C)c(Sc3ccc(Cl)cc3)c2C)cc(OC)c1OC	-1%[46.1 µM]	2%[46.1 µM]	-29%	-5
O=C1C(=O)c2ccccc2C([O-])=C1[n+]1ccccc1	/	/	22µM*	-36
O=C1C=C(Nc2ccccc2)c2ccccc2C1=O	7.1µM*	?	?	-64*
COCCN1C(=O)COCc2cc(-c3ccc4c(c3)OCO4)ccc21	/	/	/	26
CC(N)C(=O)OC(C)(C)Cc1ccc(Cl)cc1 (stereo not given)	?	10µM*!	-14%	-19
O=S(=O)(NCCc1csc(-c2cccc(F)c2)n1)c1cc(F)ccc1F	-3%[46.1 µM]	/	32%	-106*
Cc1cc(-c2nn(-c3ccccc3F)cc2CN2CCN(c3ccncc3)CC2)c(C)s1	?	6.3µM*	-15%	-11
COc1ccc(-c2cc(C(=O)N/N=C/c3cccnc3)c3ccccc3n2)cc1	10µM*	?	6%	?
C=C1C(=O)[C@@]23[C@H](O)C[C@@H]4C(C)(C)CC[C@H](O)[C@]4(C)[C@@H]2C[C@H](O)[C@@H]1[C@H]3O	?	21µM*	?	-76*
Cc1ccc2ccc[n+](Cc3ccccc3)c2c1	/	/	-10%	-82*
CCS(=O)(=O)N(C)C[C@@H]1OCc2ccccc2-c2c(n(C)c3ccccc23)C(=O)N([C@H](C)CO)C[C@@H]1C	/	/	/	-7
COc1ccc(-c2nc3scc(CCNS(=O)(=O)c4ccc(Oc5ccccc5)cc4)n3n2)cc1	14%[46.1 µM]	/	5%	-28
CCOC(=O)[C@H](C)Oc1ccc2c(C)cc(=O)oc2c1C(C)=O	/	15%	/	/
CCOC(=O)c1ccc(NC(=O)c2nccnc2C(=O)O)cc1	/	/	-5%	-75*
COc1ccc(C(=O)Nc2ccc(S(=O)(=O)N(C)c3ccccc3)cc2)cc1	?	?	?	-69*
CCOC(=O)CNC(=S)N(CCCN1CCCCCC1)Cc1cccs1	8%[46.1 µM]	?	-5%	-88*
CN(C)CC(C)(O)c1ccc2c(c1)CN(Cc1cnn(-c3ccccc3)c1)CCO2 (stereo not given)	/	/	-7%	/
COc1ccc(-c2cc(CNC(C)=O)on2)cc1	?	-22%[46.1 µM]	26%	32
O=C(CC[C@H]1O[C@@H](n2cnc3c(NC(=O)c4ccccc4)ncnc32)[C@H](O)[C@@H]1O)N[C@@H](CO)Cc1c[nH]c2ccccc12	/	/	-13%	5
FC(F)Oc1ccc(NC(=S)NC2CCSc3ccccc32)cc1 (stereo not given)	-23%	-29%	0%	-82*
SMILES	Lassa entry inh	Marburg entry inh	FMDV inh	HCMV antiviral
O=C(CCCN1C(=O)/C(=C/c2cccc(Br)c2)SC1=S)Nc1ccccn1	-10%	?	0%	-101*
Cc1nnc(NC(=O)c2ccc(N3CCCC3=O)cc2)s1	6%	28%	84%	72
O=C(N/N=C/C=C\c1ccccc1)c1cnccn1	6%[46.1 µM]	21%[46.1 µM]	6%	57
COc1ccc(NC(=O)Cn2nnc(C(=O)NCc3ccccc3)c2N)c(OC)c1	?	8.2µM*	?	-13
O=C(Nc1nc2cc3c(cc2s1)OCCO3)C1CCCCC1	10µM*	?	?	1
CC(C)C[C@@H]1CN(CCCC[C@H]2CNC(=O)C(=O)N2CCC2CCCCC2)C(=O)C(=O)N1CCC1CCCCC1	/	/	?	-15
CCOC(=O)CC1(O)CSc2nc(N)cc(=O)n21 (stereo not given)	/	/	/	-77*
C=CCc1c(C)nc2c(OC)cccc2c1Cl	6%	1%	7%	-83*
CCc1nc2c(OCc3ccc(F)cc3)cccn2c1N(C)C(=O)COc1ccccc1	/	/	32µM*	-11
Cc1ccc(NC(=S)NCCN(C2CCCCC2)C2CCCC2)cc1C	?	9.2µM*	-16%	-38
CC1=C(c2ccc(C)c(C)c2)S(=O)(=O)N=C1N1CCC(C(=O)NC(C)c2ccccc2)CC1 (stereo not given)	-19%[46.1 µM]	/	18%	-7
O=C(CN(c1cc(C(F)(F)F)ccc1Cl)S(=O)(=O)c1ccccc1)NCCc1ccccc1	-2%[46.1 µM]	-6%[46.1 µM]	13%	-70*
COc1coc(C(O)CN)cc1=O (stereo not given)	0%	-1%[46.1 µM]	18%	-32
CN(C(=O)CSc1nc(-c2ccccc2)c(-c2ccccc2)o1)C1CCS(=O)(=O)C1 (stereo not given)	-13%	-15%	-28%	-64*
CC1=C(C(=O)Nc2ccccc2C)C(c2ccncc2)n2nc(SCc3ccccc3Cl)nc2N1 (stereo not given)	-3%[46.1 µM]	-1%[46.1 µM]	-15%	-3
Cc1ccc(NS(=O)(=O)c2ccc3[nH]c4c(c3c2)CCCCC4)cc1	-2%[46.1 µM]	/	44%	-20
O=C(N/N=C\c1ccc(CNS(=O)(=O)c2ccc(Cl)cc2)o1)C(=O)Nc1ccc(Oc2ccccc2)cc1	?	?	3%	-99*
Cc1ccc(O)c(NC(=O)CSc2n[nH]c(-c3ccccc3)n2)c1	/	/	?	-83*
CCOc1ccc(-c2cc(C(=O)N/N=C(\C)c3cccnc3)c3ccccc3n2)c(OCC)c1	?	4µM*	8%	-36
O=C(C1CCCO1)N1CCN(C(=S)Nc2ccc(Cl)c(Cl)c2)CC1 (stereo not given)	10µM*	?	54%	-10
CC1CCCN(CCCNC(=O)c2cc3c(s2)-c2ccccc2OC3)C1 (stereo not given)	?	3.2µM*	-6%	-67*
Cc1cc(C)cc(NC(=O)Cn2c(=O)n(-c3cc(C)cc(C)c3)c(=O)c3oc4ccccc4c32)c1	4%[46.1 µM]	/	-10%	-61*
CCN(CC)CCNC(=O)c1sc2nc3n(c(=O)c2c1C)CCCCC3	10%[46.1 µM]	/	-2%	-9
Cc1cccc(Nc2c3c(nc4ccccc24)CCC3)c1	?	11µM*	?	-34
Cc1nn(C)c(Cl)c1NC(=O)OCc1ccc(Cl)cc1Cl	-25%	?	?	-96*
SMILES	Lassa entry inh	Marburg entry inh	FMDV inh	HCMV antiviral
Cc1ccc(/C(N)=N/OC(=O)c2ccco2)cc1	?	?	-54%	38
Cc1ccc(NC(=O)CSC2=C(C#N)C(c3ccc4c(c3)OCO4)CC(=O)N2)cc1C (stereo not given)	4%	-6%	-29%	?
COc1ccc(-c2cc(C(F)(F)F)nc(SCC(=O)N(C)Cc3ccccc3)n2)cc1	?	-10%[46.1 µM]	-13%	-16
CNC(=O)COc1ccc(NC(=O)CCn2nc(-c3ccc(C)cc3)c3ccccc3c2=O)cc1	-2%[46.1 µM]	?	?	-18
CC(C)CC(c1nnnn1Cc1ccco1)N1CCN(c2cccc(Cl)c2)CC1 (stereo not given)	?	8.9µM*	?	-2
Cc1nn(Cc2cccc(F)c2)c(C)c1NC(=O)c1ccc(COc2ccccc2Cl)cc1	-32%[14.3 µM]	-8%	?	-76*
CCOC(=O)c1cc(C)n(CC2CCC(C(=O)Nc3ccccc3OC)CC2)c1C (stereo not given)	-1%[46.1 µM]	/	-24%	-30
CC(=O)c1ccc(N2CCN(C(=O)C3CCN(S(=O)(=O)c4cccc5nonc45)CC3)CC2)cc1	?	/	-19%	5
COc1ccc(N2CCN(C(=O)c3cn(C4CCCCC4)c(=O)c4c3c3ccccc3n4C)CC2)cc1	?	?	28%	-26
